Experiment [1] has as its system Zika virus NS2B-NS3 protease. Nature of the experiment: Primary screen GU AMC qHTS for Zika virus inhibitors (AID 1347154). Further: nearly all actives have a fitted effect of over 70% in size. Further: potency means the concentration at half of the fitted maximal effect. In outline:
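Fluorogenic AMC-substrate cleavage by noncovalent NS2B-NS3 protease complex (25 nM, pH 8.0 Tris buffer with Tween 20) followed for 15 minutes at room temperature (~20% conversion). Percent inhibition from ex340/em450 signal change, fitted by 4-parameter Hill equation.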
A general note: In qHTS, concentration-response curves come from the screen itself.

For experiment [2], the target named is N-terminal Xaa-Pro-Lys N-methyltransferase 1 (Homo sapiens) (UniProt Q9BV86). Nature of the experiment: qHTS Assay for Inhibitors of N-terminal methyltransferase 1 (NTMT1): LOPAC validation of the NTMT1 SAHH-coupled ThioGlo3 Assay (AID 1347143).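 Further: SAH from peptide methylation measured as thiol fluorescence via SAHH coupling and ThioGlo3; nearly all actives have a fitted effect of over 70% in size.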 Further: potency means the concentration at half of the fitted maximal effect. The procedure, abridged: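 NTMT1 125nM + cpds (various conc.), 1 min RT; add SAM 100uM/SAHH 10uM/ThioGlo3 15uM (addition mix). SAHH-coupled thiol detection, Ex340/Em450, t0 and 30 min RT; signal normalized to background. LOPAC 1280-cpd pilot.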

The subject of experiment [3] is Zika virus NS2B-NS3 protease (unlinked). Nature of the experiment: Optimization of GU AMC qHTS for Zika virus inhibitors: Unlinked NS2B-NS3 protease assay (AID 1347151). Further: series mostly up to about 52 µM; nearly all actives have a fitted effect of over 80% in size. The procedure, abridged:
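Percent inhibition is derived from the 15-min change in AMC fluorescence, normalized against no-inhibitor and no-enzyme controls, then fitted to a 4-parameter Hill curve. Aprotinin was the intraplate control.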

Another experiment has as its target Furin (Homo sapiens) (UniProt P09958). Nature of the experiment: Furin counterscreen qHTS for Zika virus inhibitors (AID 1347149). Further: nearly all actives have a fitted effect of over 70% in size. Further: potency means the concentration at half of the fitted maximal effect.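 On activity change, negative = inhibition: purified recombinant full-length human furin enzyme at 5 nM; fluorescence gain from furin cutting a BOC-RVRR-AMC peptide substrate over 15 min; top concentration of the series differs between compounds.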 In outline: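 Counterscreen measures cleavage of 2 microM BOC-RVRR-AMC, below its ~15 microM Km, by 5 nM full-length human furin at pH 7.0 after a 15-min compound preincubation. Inhibition derives from the 15-min fluorescence increase at 37C.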

The nature of experiment [4]: Confirmatory screen GU Rhodamine qHTS for Zika virus inhibitors qHTS (AID 1347157). Further: nearly all actives have a fitted effect of over 70% in size. The procedure, abridged:
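In dose–response format, inhibition of unlinked protease (25 nM) was measured with 1.5 microM bis-peptide Rhodamine110 substrate. Aprotinin served as the intraplate control.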

The test system of experiment [5] is Zika virus NS2B-NS3 protease (linked construct). Nature of the experiment: Confirmatory screen NINDS AMC qHTS for Zika virus inhibitors (AID 1347152). In outline:
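In this dose-response qHTS, AMC release from 10 microM Bz-Nle-KRR-AMC by 1 nM linked protease is measured over 15 minutes (about 20% conversion) at pH 8.0. Percent inhibition is fitted to a 4-parameter Hill curve.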

Experiment [6] has as its system Zika virus NS2B-NS3 protease (unlinked complex). Briefly: Confirmatory screen GU AMC qHTS for Zika virus inhibitors (AID 1347153). In outline: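 Noncovalent NS2B hydrophilic domain/NS3 protease complex (25 nM) in 10 mM Tris-HCl pH 8.0, 0.01% Tween 20 was preincubated 15 min at room temperature with compounds. Then 10 µM AMC substrate (Km 18.3 µM) was added; fluorescence was read over 15 min and fitted to a 4-parameter Hill equation.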

Experiment [7] can be described thus: ZIKV-mCherry secondary qHTS for Zika virus inhibitors (AID 1347158). Further: top concentration of the series differs between compounds. In outline: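 Compounds were tested in Vero monkey kidney cells infected with recombinant mCherry-expressing Zika virus at MOI 1 for 48-72 h at 37 °C. Fixed cells were nuclear-stained and imaged, and infection rate was taken as the fraction of mCherry-positive cells.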

Inconclusive results are not listed. Where a call stands in place of a potency, no number is given. Values without a mark were called inactive. Active and inactive are the calls of the source. The call rests on the fitted dose curve; in most records, active means well fitted curve in the direction sought with a large enough effect; inconclusive means small, poorly fitted or top-dose-only effect, or another doubt; inactive means no such curve, though single readings can be large; an effect the other way counts as inactive or inconclusive.

Furin (Homo sapiens), sequence (P09958 whole entry, looked up): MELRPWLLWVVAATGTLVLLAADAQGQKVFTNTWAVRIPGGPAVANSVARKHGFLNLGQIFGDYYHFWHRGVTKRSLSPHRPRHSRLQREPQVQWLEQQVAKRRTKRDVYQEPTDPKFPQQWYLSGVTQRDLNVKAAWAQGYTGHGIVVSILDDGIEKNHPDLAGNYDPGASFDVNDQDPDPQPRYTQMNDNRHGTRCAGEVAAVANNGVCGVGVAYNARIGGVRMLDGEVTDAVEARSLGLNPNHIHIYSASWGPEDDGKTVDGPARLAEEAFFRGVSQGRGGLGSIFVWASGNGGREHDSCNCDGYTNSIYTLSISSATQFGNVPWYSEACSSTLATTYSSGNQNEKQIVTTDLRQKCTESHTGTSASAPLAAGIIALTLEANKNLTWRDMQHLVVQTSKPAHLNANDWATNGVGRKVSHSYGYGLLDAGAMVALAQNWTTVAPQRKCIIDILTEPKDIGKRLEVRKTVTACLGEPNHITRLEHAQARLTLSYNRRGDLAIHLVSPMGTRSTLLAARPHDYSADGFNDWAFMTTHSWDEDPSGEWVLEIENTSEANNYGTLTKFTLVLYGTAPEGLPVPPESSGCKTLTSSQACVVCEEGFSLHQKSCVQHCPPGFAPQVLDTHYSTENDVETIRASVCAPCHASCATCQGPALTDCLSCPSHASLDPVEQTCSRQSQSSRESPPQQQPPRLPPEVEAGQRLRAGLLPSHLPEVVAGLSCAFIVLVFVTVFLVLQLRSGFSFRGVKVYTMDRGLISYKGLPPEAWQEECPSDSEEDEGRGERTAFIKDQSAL
N-terminal Xaa-Pro-Lys N-methyltransferase 1 (Homo sapiens), sequence (Q9BV86 whole entry, looked up): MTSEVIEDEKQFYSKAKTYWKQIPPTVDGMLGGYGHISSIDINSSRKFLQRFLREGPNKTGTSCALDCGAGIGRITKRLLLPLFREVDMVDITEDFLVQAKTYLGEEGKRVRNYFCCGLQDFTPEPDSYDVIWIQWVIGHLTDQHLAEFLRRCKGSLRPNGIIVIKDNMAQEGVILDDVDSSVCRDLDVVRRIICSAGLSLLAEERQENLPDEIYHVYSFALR

Turning to `COC(=O)c1ccc(NC(C)=O)cc1OC`, the Potency entry in experiment [1] was “inactive”.

In the case of `Nc1ncnc2n[nH]c(Nc3ccc(F)cc3)c12`, the Potency result in experiment [2], in experiment [3] and in experiment [1] was “inactive” throughout.

As for `O=C(COCCOCCOCC(=O)Nc1c(I)cc(I)c(C(=O)O)c1I)Nc1c(I)cc(I)c(C(=O)O)c1I`, the Potency result (in the experiment with Furin (Homo sapiens); in experiment [1]; in experiment [4]) was “inactive” in each case.

For the compound `O=c1[nH]c2ccccc2c(=O)n1CCCl`, the Potency result in experiment [1] was “inactive”.

For `CCCCCCCCCCCCCCCCCCN(C)C`, the Potency result in experiment [1] is “inactive”.

Take `O=C1NC(c2cccc([N+](=O)[O-])c2)=CCN1c1ccccc1O`: the Potency in experiment [2] is 50.1 µM (active). In addition, the Potency entry in experiment [3] and in experiment [1] was “inactive” throughout.

Take `Cc1nc(C2CCCCC2)c(-c2ccc(S(N)(=O)=O)c(F)c2)o1`: the figures for the Potency (in the experiment with Furin (Homo sapiens); in experiment [5]; in experiment [1]) were 24.1 µM (active), 24.1 µM (active) and 14.4 µM (active), respectively.

On to `CCC(=O)O[C@H]1[C@H](O[C@@H]2[C@@H](C)[C@H](O[C@H]3C[C@@](C)(OC)[C@@H](O)[C@H](C)O3)[C@@H](C)C(=O)O[C@H](CC)[C@@](C)(O)[C@H](O)[C@@H](C)C(=O)[C@H](C)C[C@@]2(C)O)O[C@H](C)C[C@@H]1N(C)C`, for which the figures for the Potency (with Furin (Homo sapiens); in experiment [5]; in experiment [6]) were 34.1 µM (active), 13.6 µM (active) and 19.2 µM (active), respectively.

Take `Nc1cc(C(F)(F)F)ccc1S`: the Potency entry in experiment [1] was “inactive”.

Consider `CCOC(=O)Cn1cccc1-c1nc(-c2ccc(OC)cc2)c(-c2ccc(OC)cc2)s1`, for which the Potency in experiment [5] is 24.1 µM (active). For the same compound, in experiment [7], the outcome was inactive.

For the compound `CNC(=O)c1c(I)c(NC(C)=O)c(I)c(C(=O)O)c1I`, in experiment [1], the Potency result is “inactive”.

Regarding `Cc1cccc(N(C)C(=S)Oc2ccc3c(c2)C2CCC3C2)c1` (stereo not drawn), the Potency result in experiment [1] was “inactive”.

Consider `CCCCCC1Nc2cc(C(F)(F)F)c(S(N)(=O)=O)cc2S(=O)(=O)N1` (stereo not drawn), for which, in experiment [1], the Potency entry is “inactive”.

With `O=C(CCCCC(=O)Nc1c(I)cc(I)c(C(=O)O)c1I)Nc1c(I)cc(I)c(C(=O)O)c1I`, the activity change, negative = inhibition with Furin (Homo sapiens) is 9.18% [at 18.8 µM]. Further, the Potency entry in experiment [1] and in experiment [4] was “inactive” throughout.

In the case of `CCN(CC)C(=O)C1CN2CCc3cc(OC)c(OC)cc3C2CC1OC(C)=O` (stereo not drawn), in experiment [1], the Potency result is “inactive”.

Turning to `COc1ccccc1N1CCN(CCN2C(=O)CC3(CCCC3)CC2=O)CC1`, in experiment [2], the Potency was 56.2 µM (active). Further, the Potency result in experiment [3] and in experiment [1] was “inactive” each time.

For `CN1CCN(N)CC1`, in experiment [1], the Potency result was “inactive”.

Consider `Clc1ccc2c(c1)N=C(N1CCNCC1)c1ccccc1N2`, for which the Potency result in experiment [2], in experiment [3] and in experiment [1] was “inactive” each time.

Take `CC(=O)N(CC(=O)N(C)C)c1ccccc1`: in experiment [1], the Potency result is “inactive”.

For the compound `CC(=O)OCC(=O)Nc1cc(C#N)cc(NC(=O)COC(C)=O)c1Cl`, in experiment [1], the Potency result was “inactive”.

Take `O=C1CC2(CCCC2)CC(=O)N1`: the Potency result in experiment [1] is “inactive”.

On to `CC(C)(c1ccc(O)cc1)c1ccc(O)cc1`, for which the Potency entry in experiment [1] was “inactive”.

For the compound `O=C(O)CCC(=O)OC[C@@H](NC(=O)C(Cl)Cl)[C@H](O)c1ccc([N+](=O)[O-])cc1`, the Potency result in experiment [1] was “inactive”.

Take `CCCC(CCC)(C(=O)OCC)C(=O)OCC`: the Potency entry in experiment [1] is “inactive”.

Turning to `C[C@H]1NCc2cc(-c3ccc4c(=O)c(C(=O)O)cn(C5CC5)c4c3OC(F)F)ccc21`, the Potency result in experiment [1] is “inactive”.

With `COC(=O)/C=C(/C)N`, the Potency entry in experiment [1] is “inactive”.

Take `O=C(OCC(O)CO)c1ccccc1Nc1ccnc2c(C(F)(F)F)cccc12` (stereo not drawn): the Potency result in experiment [1] was “inactive”.

For `COc1cc(C=O)ccc1O`, in experiment [1], the Potency result is “inactive”.

In the case of `NCC(=O)O`, the Potency entry in experiment [1] was “inactive”.

As for `CCC(CN)=C(c1ccccc1)c1ccccc1`, the Potency entry in experiment [1] is “inactive”.

As to `Cc1ccc(C(=O)C(=O)O)cc1C`, the Potency entry in experiment [1] was “inactive”.

On to `Cn1cc(S(C)=O)c(=O)c2ccc(F)cc21` (stereo not drawn), for which the Potency result in experiment [1] is “inactive”.

Turning to `OCc1c[nH]c2ccccc12`, the Potency entry in experiment [1] was “inactive”.

With `CC(C)(Oc1ccc(Cl)cc1)C(=O)OCCCOC(=O)C(C)(C)Oc1ccc(Cl)cc1`, the Potency entry in experiment [1] is “inactive”.

For `CSCC[C@H](NC(=O)[C@H](Cc1c[nH]c2ccccc12)NC(=O)CCNC(=O)OC(C)(C)C)C(=O)N[C@@H](CC(=O)O)C(=O)N[C@@H](Cc1ccccc1)C(N)=O`, in experiment [1], the Potency entry was “inactive”.

Consider `CC(=O)N[C@@H](CCC(N)=O)C(=O)O`, for which the Potency entry in experiment [1] was “inactive”.

As for `Cc1c(C)c2c(c(C)c1OC(=O)CCC(=O)OCCO)CC[C@@](C)(CCC[C@H](C)CCC[C@H](C)CCCC(C)C)O2`, in experiment [1], the Potency result is “inactive”.

`OC1(c2ccc(Cl)cc2)CCNCC1`: in experiment [1], the Potency result is “inactive”.

`[O-][n+]1cccc(/C(Cl)=N/OC[C@@H](O)CN2CCCCC2)c1`: the Potency entry in experiment [1] was “inactive”.

Consider `C1N2CN3CN1CN(C2)C3`, for which, in experiment [1], the Potency result was “inactive”.

As to `COc1cc2nc(Cl)nc(N)c2cc1OC`, the Potency entry in experiment [1] is “inactive”.

On to `COC(=O)c1cc(Cl)ccc1OC`, for which the Potency entry in experiment [1] is “inactive”.

With `CC1CC(=O)NN=C1c1ccc(NCC(C)(C)NCC(O)COc2cc(Cl)ccc2C#N)cc1` (stereo not drawn), the Potency entry in experiment [1] is “inactive”.

With `CCOCCn1c(C2CCN(CCc3ccc(C(C)(C)C(=O)O)cc3)CC2)nc2ccccc21`, the Potency result in experiment [1] was “inactive”.

As to `O=C1OC2(c3ccccc31)c1cc(I)c(O)c(I)c1Oc1c2cc(I)c(O)c1I`, the Potency in experiment [1] was 16.1 µM (active).

On to `CO/N=C(/C(=O)N[C@@H]1C(=O)N2C(C(=O)OCOC(=O)C(C)(C)C)=C(C)CS[C@H]12)c1csc(N)n1`, for which the Potency result in experiment [1] is “inactive”.

Consider `CC(C)(C)c1ccc(O)c(O)c1`, for which the Potency result in experiment [1] is “inactive”.

For `C[C@H]1C[C@H](O)c2ccsc2S1(=O)=O`, the Potency entry in experiment [1] is “inactive”.

For `Cc1cc2nc3ccc(=[N+](C)C)cc-3sc2cc1N`, in experiment [1], the Potency entry is “inactive”.

In the case of `C[N+]1(C)CCC(OC(=O)C(O)(c2ccccc2)C2CCCC2)C1` (stereo not drawn), in experiment [1], the Potency entry was “inactive”.

Consider `O=C(NO)c1ccccc1`, for which, in experiment [1], the Potency result is “inactive”.

In the case of `O=C(O)CNC(=O)CNC(=O)CNC(=O)CSC(=O)c1ccccc1`, the Potency result in experiment [1] is “inactive”.

In the case of `C=CCNc1nc(NCC=C)nc(N2CCN(C(c3ccc(F)cc3)c3ccc(F)cc3)CC2)n1`, in experiment [1], the Potency result is “inactive”.

On to `Nc1ccc(C(=O)OCC(O)CO)cc1` (stereo not drawn), for which the Potency entry in experiment [1] is “inactive”.

Consider `COc1cc(S(N)(=O)=O)cc(C(=O)O)c1OC`, for which the Potency entry in experiment [1] was “inactive”.

As for `Cc1ncc(CO)c(CO)c1O`, the Potency result in experiment [1] was “inactive”.

For the origin of these results see PubChem BioAssay (NCATS).
